Assay results: ChEMBL document CHEMBL3988442, “University of Dundee, Small-Polar-MMV Screening Library” (2021)
For some of these results: Results with a measured potency or affinity are listed apart.

Columns and labels:
Set-up in all cases: scale not given: direction of the effect not stated beside the values
[1] = biological target: Protein translocase subunit SecA (Escherichia coli (strain K12)) (UniProt P10408); assay: Assay to Identify E. coli SecA ATPase Inhibitors; type: functional; details: 30 µM
[2] = biological target: T1, Ubiquitin-activating enzyme e1, putative (Leishmania donovani (strain BPK282A1)) (UniProt E9BSI1); assay: Leishmania donovani Ubiquitin Activating Enzyme (LdE1); type: functional; details: 30 µM
T1 sequence (whole entry): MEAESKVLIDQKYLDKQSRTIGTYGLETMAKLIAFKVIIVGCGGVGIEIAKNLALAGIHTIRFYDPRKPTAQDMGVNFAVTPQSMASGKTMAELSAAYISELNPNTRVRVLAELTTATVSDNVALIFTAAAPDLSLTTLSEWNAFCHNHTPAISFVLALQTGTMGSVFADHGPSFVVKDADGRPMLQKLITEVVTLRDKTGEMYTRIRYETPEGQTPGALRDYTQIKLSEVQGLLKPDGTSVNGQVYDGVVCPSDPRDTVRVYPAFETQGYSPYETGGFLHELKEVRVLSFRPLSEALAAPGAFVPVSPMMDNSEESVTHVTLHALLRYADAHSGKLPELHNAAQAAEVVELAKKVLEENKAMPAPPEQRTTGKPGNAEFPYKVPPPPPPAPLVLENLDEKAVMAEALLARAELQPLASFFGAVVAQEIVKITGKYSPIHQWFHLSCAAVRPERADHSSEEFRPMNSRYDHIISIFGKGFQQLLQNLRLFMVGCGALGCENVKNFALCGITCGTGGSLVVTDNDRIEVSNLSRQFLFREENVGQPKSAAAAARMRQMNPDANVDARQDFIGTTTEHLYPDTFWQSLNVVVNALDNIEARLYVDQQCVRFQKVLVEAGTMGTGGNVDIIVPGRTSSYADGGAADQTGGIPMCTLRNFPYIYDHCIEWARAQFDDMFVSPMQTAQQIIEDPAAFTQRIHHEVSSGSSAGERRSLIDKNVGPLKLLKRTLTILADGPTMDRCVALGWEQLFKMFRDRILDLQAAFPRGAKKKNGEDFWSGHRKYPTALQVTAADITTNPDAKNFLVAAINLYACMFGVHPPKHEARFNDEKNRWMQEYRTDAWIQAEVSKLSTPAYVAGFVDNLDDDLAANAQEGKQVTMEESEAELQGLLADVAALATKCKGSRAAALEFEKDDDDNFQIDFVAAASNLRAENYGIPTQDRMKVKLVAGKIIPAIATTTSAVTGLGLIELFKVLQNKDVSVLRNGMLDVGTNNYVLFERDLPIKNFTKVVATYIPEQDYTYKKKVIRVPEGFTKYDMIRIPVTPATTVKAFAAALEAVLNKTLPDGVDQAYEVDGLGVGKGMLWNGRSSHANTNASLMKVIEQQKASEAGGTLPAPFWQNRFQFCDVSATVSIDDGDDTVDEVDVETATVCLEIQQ

[3] = biological target: AMP-activated protein kinase, AMPK (Homo sapiens) (UniProt P54646+O43741+P54619+Q9UGJ0+Q9Y478+Q13131+Q9UGI9); assay: AMP-dependent Kinase enzyme assay. An in vitro enzyme assay that detects ADP turnover that is directly proportional to AMPK activity. This uses naive AMPK that is activated during the assay with MK-8722; type: functional; details: 30 µM
[4] = biological target: Sialic acid-binding Ig-like lectin 9 (Homo sapiens) (UniProt Q9Y336); assay: Hs-Siglec9 ALPHAscreen SOP 20170721; details: 10 µM
Trypanosoma cruzi = assay: Trypanosoma cruzi phosphomannomutase and mannose-1-phosphate guanylyltransferase assay; type: functional; details: 10 µM
[5] = biological target: T2, Arginase-2, mitochondrial (Homo sapiens) (UniProt P78540); assay: in vitro enzyme assay to detect the production of urea directly proportional to the activity of Arginase II; type: functional; details: 33.3 µM; further: in the data most compounds retested in dose-response had high values
T2 sequence (whole entry): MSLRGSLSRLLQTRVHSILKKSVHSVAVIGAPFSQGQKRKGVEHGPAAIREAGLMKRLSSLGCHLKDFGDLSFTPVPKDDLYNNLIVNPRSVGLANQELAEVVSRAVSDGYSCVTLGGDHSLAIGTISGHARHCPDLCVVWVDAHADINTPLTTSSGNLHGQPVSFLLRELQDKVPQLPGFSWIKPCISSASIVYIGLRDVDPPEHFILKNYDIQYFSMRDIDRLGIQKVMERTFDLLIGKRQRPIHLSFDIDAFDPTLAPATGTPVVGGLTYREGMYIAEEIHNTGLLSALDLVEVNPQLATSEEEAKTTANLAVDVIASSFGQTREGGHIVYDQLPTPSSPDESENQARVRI

[6] = biological target: T3, Proteasome subunit beta (Trypanosoma cruzi) (UniProt O96673); assay: Trypanosoma cruzi proteasome chymotrypsin-like activity (TcProtChymo) assay.; further: in the data most compounds retested in dose-response had high values; type: functional; details: 9.37 µM
T3 sequence (whole entry): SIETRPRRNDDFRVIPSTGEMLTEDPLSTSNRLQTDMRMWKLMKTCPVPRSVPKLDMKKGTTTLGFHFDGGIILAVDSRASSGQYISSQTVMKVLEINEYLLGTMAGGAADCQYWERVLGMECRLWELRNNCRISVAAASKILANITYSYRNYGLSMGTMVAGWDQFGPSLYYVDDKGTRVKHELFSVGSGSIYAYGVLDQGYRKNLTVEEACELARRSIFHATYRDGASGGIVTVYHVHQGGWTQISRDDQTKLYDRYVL

Homo sapiens = species on record: Homo sapiens; assay: To identify inhibition of the IFN signalling (Jak-Stat) pathway via expression of an eGFP reporter gene under the control of an IFN-stimulated response element (ISRE) containing MxA promoter.; type: functional; details: 30 µM
[7] = biological target: T4, Tyrosyl-tRNA synthetase, putative (Trypanosoma cruzi (strain CL Brener)) (UniProt Q4DSP6); assay: Trypanosoma cruzi tyrosyl tRNA synthetase (TcYRS) _High Tyrosine SOP; type: functional; details: 30 µM; further: in the data most compounds retested in dose-response had high values
T4 sequence (whole entry): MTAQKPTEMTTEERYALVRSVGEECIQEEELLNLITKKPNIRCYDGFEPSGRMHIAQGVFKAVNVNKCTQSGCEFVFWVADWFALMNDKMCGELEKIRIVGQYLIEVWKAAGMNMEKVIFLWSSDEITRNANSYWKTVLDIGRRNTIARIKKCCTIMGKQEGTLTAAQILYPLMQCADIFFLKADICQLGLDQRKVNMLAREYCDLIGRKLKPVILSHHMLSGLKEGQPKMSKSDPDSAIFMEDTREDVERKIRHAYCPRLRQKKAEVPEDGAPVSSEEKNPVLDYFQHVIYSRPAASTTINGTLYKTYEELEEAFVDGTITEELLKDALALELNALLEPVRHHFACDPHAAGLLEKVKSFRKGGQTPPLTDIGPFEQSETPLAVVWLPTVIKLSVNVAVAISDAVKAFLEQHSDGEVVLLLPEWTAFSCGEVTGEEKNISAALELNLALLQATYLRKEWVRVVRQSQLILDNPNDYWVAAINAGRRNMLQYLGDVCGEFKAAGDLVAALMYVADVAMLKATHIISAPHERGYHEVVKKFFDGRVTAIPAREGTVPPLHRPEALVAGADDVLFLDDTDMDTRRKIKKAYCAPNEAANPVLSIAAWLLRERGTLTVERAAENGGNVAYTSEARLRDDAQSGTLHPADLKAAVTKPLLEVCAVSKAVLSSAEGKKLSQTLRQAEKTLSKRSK

[8] = biological target: T4, Tyrosyl-tRNA synthetase, putative (Trypanosoma cruzi (strain CL Brener)); assay: Trypanosoma cruzi tyrosyl tRNA synthetase (TcYRS) SOP; type: functional; details: 30 µM
[9] = biological target: Chromo domain-containing protein 1 (Saccharomyces cerevisiae (strain ATCC 204508 / S288c) (Baker's yeast)) (UniProt P32657); assay: ScCHD-1 Enzyme Inhibition Assay; type: functional; details: 30 µM; further: in the data most compounds retested in dose-response had high values
Chromo domain-containing protein 1 (Saccharomyces cerevisiae (strain ATCC 204508 / S288c) (Baker's yeast)), sequence (P32657 whole entry, the tested form may be a part): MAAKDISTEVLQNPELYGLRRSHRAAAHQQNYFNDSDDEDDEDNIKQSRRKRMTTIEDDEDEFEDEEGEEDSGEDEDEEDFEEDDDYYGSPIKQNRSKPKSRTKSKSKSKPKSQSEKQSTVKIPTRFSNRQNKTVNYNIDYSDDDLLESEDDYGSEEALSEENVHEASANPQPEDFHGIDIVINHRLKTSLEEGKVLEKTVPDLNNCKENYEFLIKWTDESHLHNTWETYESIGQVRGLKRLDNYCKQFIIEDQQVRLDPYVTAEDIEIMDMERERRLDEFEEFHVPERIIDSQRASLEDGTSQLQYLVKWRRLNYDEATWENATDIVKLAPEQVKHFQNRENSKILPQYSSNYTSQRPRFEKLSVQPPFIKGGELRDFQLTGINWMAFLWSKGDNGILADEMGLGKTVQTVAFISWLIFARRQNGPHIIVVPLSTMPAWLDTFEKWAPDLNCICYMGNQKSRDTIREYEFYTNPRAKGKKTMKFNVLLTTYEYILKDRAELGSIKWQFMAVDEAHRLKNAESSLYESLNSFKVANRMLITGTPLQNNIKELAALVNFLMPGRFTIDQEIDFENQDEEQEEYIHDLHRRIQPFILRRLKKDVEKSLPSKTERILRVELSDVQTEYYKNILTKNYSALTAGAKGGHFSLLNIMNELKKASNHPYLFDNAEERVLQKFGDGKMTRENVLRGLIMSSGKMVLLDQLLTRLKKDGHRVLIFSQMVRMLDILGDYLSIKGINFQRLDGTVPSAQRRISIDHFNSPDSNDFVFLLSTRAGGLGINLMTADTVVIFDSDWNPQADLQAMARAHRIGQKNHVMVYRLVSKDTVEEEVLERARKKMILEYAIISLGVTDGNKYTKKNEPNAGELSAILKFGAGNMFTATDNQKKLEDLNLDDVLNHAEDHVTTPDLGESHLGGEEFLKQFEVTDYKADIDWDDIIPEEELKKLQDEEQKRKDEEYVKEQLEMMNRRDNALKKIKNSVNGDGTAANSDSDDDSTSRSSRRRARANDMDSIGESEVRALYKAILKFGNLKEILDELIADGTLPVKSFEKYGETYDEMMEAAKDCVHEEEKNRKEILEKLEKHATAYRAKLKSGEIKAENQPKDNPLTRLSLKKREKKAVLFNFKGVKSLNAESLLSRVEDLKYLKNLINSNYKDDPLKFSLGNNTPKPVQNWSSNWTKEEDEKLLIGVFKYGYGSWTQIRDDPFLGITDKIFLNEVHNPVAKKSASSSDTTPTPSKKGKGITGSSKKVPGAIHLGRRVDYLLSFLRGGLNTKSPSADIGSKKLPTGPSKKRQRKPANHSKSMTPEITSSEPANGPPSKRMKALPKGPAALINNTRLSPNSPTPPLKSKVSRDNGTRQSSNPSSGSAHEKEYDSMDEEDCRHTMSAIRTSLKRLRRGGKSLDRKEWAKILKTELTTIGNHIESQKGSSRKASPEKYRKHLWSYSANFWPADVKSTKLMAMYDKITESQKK

Protein translocase subunit SecA (Escherichia coli (strain K12)), sequence (P10408 whole entry): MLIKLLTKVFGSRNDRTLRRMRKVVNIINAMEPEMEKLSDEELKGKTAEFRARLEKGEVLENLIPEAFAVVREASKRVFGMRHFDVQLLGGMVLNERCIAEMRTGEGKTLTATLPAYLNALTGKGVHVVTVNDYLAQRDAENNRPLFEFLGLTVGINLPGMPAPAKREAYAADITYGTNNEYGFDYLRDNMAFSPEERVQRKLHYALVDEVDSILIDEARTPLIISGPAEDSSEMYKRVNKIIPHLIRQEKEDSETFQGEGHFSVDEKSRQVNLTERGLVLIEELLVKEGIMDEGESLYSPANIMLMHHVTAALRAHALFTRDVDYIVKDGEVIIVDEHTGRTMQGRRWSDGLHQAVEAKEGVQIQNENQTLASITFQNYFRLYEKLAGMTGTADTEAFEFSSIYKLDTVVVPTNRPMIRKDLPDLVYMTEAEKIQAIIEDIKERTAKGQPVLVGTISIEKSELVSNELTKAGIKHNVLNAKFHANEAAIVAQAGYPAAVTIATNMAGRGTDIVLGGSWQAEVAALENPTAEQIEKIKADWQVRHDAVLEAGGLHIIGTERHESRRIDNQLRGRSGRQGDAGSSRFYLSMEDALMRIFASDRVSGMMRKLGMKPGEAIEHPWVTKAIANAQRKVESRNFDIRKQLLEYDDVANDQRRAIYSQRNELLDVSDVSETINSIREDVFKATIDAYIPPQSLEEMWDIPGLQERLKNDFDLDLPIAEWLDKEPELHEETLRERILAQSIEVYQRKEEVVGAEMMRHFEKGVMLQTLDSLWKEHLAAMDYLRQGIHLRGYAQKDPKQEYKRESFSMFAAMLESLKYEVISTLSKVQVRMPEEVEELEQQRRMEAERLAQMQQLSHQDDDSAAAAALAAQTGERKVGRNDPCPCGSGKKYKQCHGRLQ
Sialic acid-binding Ig-like lectin 9 (Homo sapiens), sequence (Q9Y336 whole entry): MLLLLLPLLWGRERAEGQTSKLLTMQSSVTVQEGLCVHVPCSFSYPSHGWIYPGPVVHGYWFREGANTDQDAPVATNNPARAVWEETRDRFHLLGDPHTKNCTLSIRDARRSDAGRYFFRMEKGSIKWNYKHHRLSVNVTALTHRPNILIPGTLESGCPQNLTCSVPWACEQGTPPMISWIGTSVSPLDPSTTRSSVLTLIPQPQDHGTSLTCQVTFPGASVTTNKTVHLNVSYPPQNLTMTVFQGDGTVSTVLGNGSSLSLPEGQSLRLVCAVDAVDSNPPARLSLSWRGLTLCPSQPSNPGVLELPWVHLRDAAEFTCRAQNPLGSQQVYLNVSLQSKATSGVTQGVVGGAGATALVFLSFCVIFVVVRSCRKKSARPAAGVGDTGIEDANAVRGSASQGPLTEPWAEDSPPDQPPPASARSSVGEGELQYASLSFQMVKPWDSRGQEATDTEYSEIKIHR

Row | Structure (SMILES) | Percent Effect [1] | Percent Effect [2] | Percent Effect [3] | Percent Effect [4] | Percent Effect (Trypanosoma cruzi) | Percent Effect [5] | Percent Effect [6] | Percent Effect (Homo sapiens) | Percent Effect [7] | Percent Effect [8] | Percent Effect [9]
1 | O=C(c1cnccn1)N1CCN(Cc2ccncc2)c2ncccc2C1 | -1.27% | 0% | 2.52% | 4.53% | -1.54% | -20.2% | 2.73% | -10.5% | 2.08% | 2.5% | -3.2%
2 | Cc1ccc(CN2C[C@@H]3COC[C@H](NS(C)(=O)=O)[C@@H]3C2)o1 | -3.56% | 13.3% | 3.44% | -1.89% | -4.05% | -56.8% | 7.86% | 12.6% | 4.17% | 15% | -6.77%
3 | Cn1cc(-c2csc(N3CCN(C(=O)OC(C)(C)C)CC3)n2)cn1 | -0.688% | 4.17% | -13.6% | 7.74% | 1.85% | 30.5% | 8.42% | 57.3% | 10.5% | 12.8% | -1.57%
4 | Cn1ccc(CN2CCC(COC3CCCC3)CC2)cc1=O | -2% | -59.5% | -8.16% | 2.17% | 2.15% | 3.66% | 11.2% | 26.8% | -10.4% | 17.7% | -25.3%
5 | Cc1nn(C)cc1C(=O)Nc1cccc(CN2CCC(CO)CC2)c1 | -3.16% | 18.4% | -4.72% | -21.7% | 3.41% | 26% | 8.53% | 28.8% | 1.06% | 15.6% | -7.09%
6 | COC(=O)c1ccc2ccn(CC3CCNC3)c(=O)c2c1 (stereo not given) | -1.56% | 24.7% | -24.1% | 16.4% | 4.31% | 2.27% | 21.8% | 6.65% | 6.45% | 20% | -5.95%
7 | O=C(CCc1ccsc1)N1CCC(Cc2ccc(CO)cc2)C1 (stereo not given) | 2.19% | 4.17% | -0.478% | -3.78% | -6.9% | 3.53% | 12.5% | -1.24% | 3.16% | 7.69% | -1.32%
8 | CN(CCO)Cc1nnc(C2CCN(C(=O)C(C)(C)C)CC2)n1C | -2.6% | 5.33% | 1.76% | -1.99% | -7.69% | 6.25% | 16.6% | 2.97% | 0.546% | 3.7% | -6%
9 | COc1ccccc1S(=O)(=O)Nc1ccc2c(C(=O)O)c[nH]c2c1 | -5.95% | -10.4% | -64.6% | 10.9% | 8.05% | -4.98% | 8.28% | 14.3% | 0% | 12.2% | -7.94%
10 | N#Cc1ccnc(N2CCN(CC(O)c3cccc(F)c3)CC2)c1 (stereo not given) | -4.31% | 2.7% | 0.651% | -0.828% | -3.42% | 3.72% | 2.83% | -1.26% | 5.38% | 11.1% | -2.53%
11 | O=C(c1ccccn1)N1C[C@@H]2CC[C@H](C1)N(C(=O)CCc1ccsc1)C2 | -0.66% | 7.79% | 1.47% | 8.15% | -4.82% | -5.52% | 13.3% | 5.27% | 7.53% | 13.6% | -2.49%
12 | CC1CCN(C(=O)CN(Cc2ccco2)C2CC2)CC1 | -1.66% | 2.6% | 6.73% | 0.322% | 6.95% | -1.47% | 7.84% | 3.81% | 1.91% | 7.06% | -5.98%
13 | O=C1CCCc2cc(-c3csc(CCN4CCOC4=O)n3)ccc2N1 | -5.49% | 20.8% | 0.804% | 11.1% | 4.12% | 2.85% | 18.1% | 36.1% | 8.74% | 26.8% | -9.88%
14 | CN1CCCC1CNC(=O)c1nnn(-c2ccc(F)cc2)c1C1CC1 (stereo not given) | -5.49% | 0% | 1.3% | 3.88% | -5.86% | 0% | 8.2% | 10.9% | 4.95% | 3.66% | -4.68%
15 | CCc1nc(C(=O)NCc2ccc(N3CCNC(=O)C3)c(F)c2)c[nH]1 | 2.33% | 18.9% | -4.78% | 31.7% | 4.63% | -3.81% | 20% | 13.4% | 5.82% | 12.2% | -2.24%
16 | Cc1ncsc1C(=O)NC1CCN(CC(=O)NCc2ccccc2)CC1 | -3.36% | 13.2% | 0.646% | 1.72% | 2.71% | -1.8% | 7.02% | -2.18% | 9.36% | 16.1% | -2.75%
17 | CCc1nccn1C1CCCN(C(=O)c2cn3cccnc3n2)C1 (stereo not given) | -1.83% | 2.7% | -8.93% | 1.79% | -2.17% | 2.81% | -3.96% | -7.1% | 1.48% | -1.24% | 1.22%
18 | CNC(=O)Nc1cc(-c2ccc(Br)cc2)nn1CCO | -6.67% | 10.5% | 0.242% | 1.93% | 5.94% | -16.6% | 3.16% | -5.7% | 4.25% | 2.6% | -2.66%
19 | CCc1nccn1C1CCCN(C(=O)CCc2nccs2)C1 (stereo not given) | -2% | -5.41% | -10.8% | 5.59% | -0.66% | -6.81% | 5.77% | 1.54% | 1.48% | 1.24% | -1.72%
20 | Cc1c(C)n(Cc2ccccn2)c2nc3c(c(N)c12)CCCC3 | -3.58% | -1.33% | 15.5% | 6.91% | -3.73% | -8.98% | 12.8% | -6.48% | 2.12% | 5.13% | -5.09%
